Laboratory results as given in PubChem BioAssay AID463173 (ICCB-Longwood Screening Facility, Harvard Medical School, 2010).
In all, about 52,000 compounds went through this assay and about 1,700 (3.3%) were called active. This is one part of a sample in which actives are shown more often than they occur. Rule as the data show it: active = survival mostly below about 52% (no sharp cut-off); inactive = mostly above about 56%.

What follows are compounds tested on Wild type (assay: growth inhibition of S. aureus wild type versus tarO mutant, primary screen, teichoic acid synthesis inhibitors, RN4220, OD600 (AID 463173)). Conditions: S. aureus RN4220 wild type/DeltatarO growth, OD600, 18 h, hits give low values, screened at 18.75 µg/mL (by protocol).

Structure (SMILES) | survival
CSc1nnc2n(-c3cccc(C)c3)c(=O)c3c4c(sc3n12)CCCC4 | 79% (inactive)
Cn1c(SCCN2CCCC2)nnc1-c1ccncc1 | 112% (inactive)
COc1ccc2cc(CNc3ccc(C)cc3)c(=O)n(CC(=O)Nc3cccc(Cl)c3C)c2c1 | 73% (inactive)
CCOc1ccc(N2CC(c3nc4ccccc4n3CCCCOc3ccc(OC)cc3)CC2=O)cc1 (centres undefined) | 71% (inactive)
O=C(NC1CCCC1)c1c[nH]c2ccc(S(=O)(=O)Nc3cccc(C(F)(F)F)c3)cc2c1=O | 11% (active)
COc1ccc(CNC(=O)C2CCN(S(=O)(=O)c3c(C)noc3/C=C/c3ccccc3F)CC2)cc1 | 94% (inactive)
COc1ccc2c(c1)c1c(c(=O)n(-c3ccc(C)cc3)c(=O)n1CC(=O)NCc1ccc(C)cc1)n2C | 70% (inactive)
CCc1ccc(Sc2cc(C(=O)NCCCN3CCC(C)CC3)c3ccccc3n2)cc1 | 68% (inactive)
CCN(CC)C(=O)CSc1nc2cc3c(cc2c(=O)n1CCCC(=O)NCc1ccc(OC)cc1)OCO3 | 82% (inactive)
O=C(CSc1nc(-c2ccc(F)cc2)cc(C(F)(F)F)n1)NCc1ccccc1 | 84% (inactive)
O=C(CN1CCC(n2cnc3cc(F)ccc32)CC1)Nc1ccccc1Br | 108% (inactive)
CCOC(=O)c1cc2c(=O)n3ccccc3nc2n(Cc2ccco2)c1=NC(=O)c1ccc(C(C)(C)C)cc1 | 72% (inactive)
Cc1ccc(C)c(N2CCN(S(=O)(=O)c3ccc4[nH]c5c(c4c3)CCCCC5)CC2)c1 | 89% (inactive)
O=c1c2cc3c(cc2nc2sc(Nc4ccc(F)c(Cl)c4)nn12)OCO3 | 138% (inactive)
Cc1cc(C)cc(NC(=O)CCS(=O)(=O)c2cccc3nsnc23)c1 | 64% (inactive)
COc1ccc(-c2c3c(=O)n(C)c(=O)n(C)c3c3n2-c2ccccc2NC3c2ccccc2OC)cc1 (centres undefined) | 64% (inactive)
COc1ccc(CNC(=O)CN2C(=O)CCn3nc(-c4cn(C)c5ccccc45)cc32)cc1 | 80% (inactive)
O=C(Nc1cccc(F)c1)c1ccc2oc(=O)n(Cc3ccccc3)c2c1 | 81% (inactive)
COc1cc2ccccc2cc1C(=O)Nc1cccc(-c2nc3ccccc3o2)c1 | 1% (active)
COc1ccc(Nc2c(-c3ccco3)nc3cccc(C)n23)cc1 | 97% (inactive)
Cc1cccc(C(=O)Nc2ccccc2OCc2cc(=O)n3c(C)csc3n2)c1 | 90% (inactive)
COCCCNC(=O)C1CCN(c2nnc(-n3cccc3CNc3ccc(C)cc3)s2)CC1 | 72% (inactive)
Cc1c(Cl)cccc1-n1c(SCC(=O)NCc2ccccc2)nc2n[nH]c(C)c2c1=N | 134% (inactive)

Structure (SMILES) | survival
Cc1ccc(CNC(=O)C(=O)Nc2c3c(nn2-c2ccccc2)CSC3)cc1 | 82% (inactive)
COc1cc(C2c3c(oc4ccccc4c3=O)C(=O)N2c2nncs2)cc(OC)c1OC (centres undefined) | 76% (inactive)
Oc1ccc(NCc2ccccc2OCc2ccccc2)cc1 | 100% (inactive)
Cn1cc(S(=O)(=O)N2CCCC2)cc1C(=O)Nc1ccc(C(F)(F)F)cc1 | 109% (inactive)
CCOC(=O)c1c(-c2ccccc2)csc1NC(=O)c1cc(-c2ccc(Cl)cc2)on1 | 85% (inactive)
COc1cccc(CNC(=O)c2ccc3c(c2)c(C)c(C)n3Cc2ccccc2)c1 | 72% (inactive)
O=C(CSc1ncc2c(n1)-c1ccc(Cl)cc1N(Cc1ccccc1)S2(=O)=O)Nc1ccc(F)c(F)c1 | 129% (inactive)
CCOc1ccc(-c2oc3cc(Cl)ccc3c(=O)c2O)cc1OC | 103% (inactive)
COC(=O)C(C)n1cnc2sc3c(c2c1=O)CCCC3 (centres undefined) | 102% (inactive)
CC(=O)c1cc2c(cc1N/C(=N/S(=O)(=O)c1ccc(C)cc1)c1ccccc1)OCO2 | 88% (inactive)
CCCCN1CC(c2nc3ccccc3n2CCCCOc2cccc(C)c2C)CC1=O (centres undefined) | -13% (active)
CCc1ccccc1NC(=O)CCCN1C(=O)CCn2nc(-c3cn(C)c4ccccc34)cc21 | 134% (inactive)
Cc1cc(NS(=O)(=O)c2ccc3nc(-c4ccccc4)[nH]c3c2)ccc1Br | -4% (active)
COc1ccc(C(=O)c2cnc3ccc(C)cc3c2S(=O)(=O)c2ccccc2)cc1 | 79% (inactive)
CCCCCn1c(NCc2ccccc2OC)nc2ccccc21 | -5% (active)
CCOc1ccc(-n2c(SC(C)C(=O)OC)nc3c([nH]c4ccccc43)c2=O)cc1 (centres undefined) | -2% (active)
NC(=O)C1CCN(c2nc(C3CC3)nc3c2nnn3Cc2ccccc2Cl)CC1 | 108% (inactive)
Cc1cc(O)c(C(c2ccccc2)N2CCCCC2)c(=O)n1Cc1ccco1 (centres undefined) | 77% (inactive)
Cc1ccc(-c2nc(CCNC(=O)C(=O)Nc3ccc(C)c(Cl)c3)cs2)cc1 | 47% (inactive)
COc1ccc(NC(=O)COc2ccc(S(=O)(=O)NC3CCCCC3)cc2)cc1OC | 74% (inactive)
CN1CCN(c2ncc3c(n2)CCN(Cc2ccccc2Cl)C3)CC1 | 71% (inactive)
COc1ccccc1C(=O)Nc1c(C(=O)N2CCN(c3ccc(F)cc3)CC2)oc2ccccc12 | -2% (active)
COc1ccc(NC(=O)c2cccn2-c2nnc(N3CCCCC3)s2)c(OC)c1 | 73% (inactive)

Structure (SMILES) | survival
O=S(=O)(Cc1ccccc1)N1CCC(c2nc(-c3cccs3)no2)CC1 | 110% (inactive)
O=C(NCCCN1CCN(c2ccccc2)CC1)c1cc2c(s1)-c1ccccc1OC2 | 69% (inactive)
COc1ccc(Nc2c(-c3ccccn3)nc3ccc(Cl)cn23)cc1 | 96% (inactive)
CCN(CCCNC(=O)Cn1ncc2c([nH]c3ccc(C)cc32)c1=O)Cc1ccccc1 | 55% (inactive)
CCOc1ccc(Nc2c(S(=O)(=O)c3ccc(Cl)cc3)cnc3ccc(OCC)cc23)cc1 | 79% (inactive)
Cc1ccc(C(=O)Nc2ccc(-c3nc4ccccc4s3)cc2C)cc1C | 73% (inactive)
CCCn1c(=O)sc2cc(NC(=O)c3ccccc3Cl)ccc21 | 71% (inactive)
CCOC(=O)c1c(NC(=O)COc2ccc(OC)cc2)sc(C(=O)N(CC)CC)c1C | -8% (active)
CCOc1ccc(NC(=O)Cn2c(=O)n(Cc3ccccc3)c(=O)c3sc4ccccc4c32)cc1 | 78% (inactive)
Cc1ccc(C)c(NC(=O)CN2C(=O)C(C)(C)c3ccccc32)c1 | 76% (inactive)
CC1CCN(c2nc3ccccc3nc2C(F)(F)F)CC1 | 78% (inactive)
Cc1ccc(NC(=O)N2CCC(n3c(C)nc4cccnc43)CC2)c(Cl)c1 | 71% (inactive)
Cc1ccc(N2C(=O)SC(N(CC(=O)O)c3ccccc3)C2=O)cc1 (centres undefined) | 112% (inactive)
COC(=O)c1cc2oc(C)cc2n1Cc1ccc(C)cc1 | 68% (inactive)
Cc1cccc(-c2nc(CSCC(=O)N3CCN(c4ccccc4)CC3)c(C)o2)c1 | 18% (active)
COC(=O)c1cc2oc3ccccc3c2n1Cc1ccc(C)cc1 | 82% (inactive)
COc1cccc(CNC(=O)CCS(=O)(=O)c2ccc3c(c2)CC(C)N3C(=O)C2CC2)c1 (centres undefined) | -3% (active)
Cc1ccc(NC(=O)C(=O)NCCc2sc(-c3ccc(Cl)cc3)nc2C)cc1C | 126% (inactive)
CCCC1=Nc2cc(C(=O)N3CCC(C)CC3)ccc2Sc2ccc(C)cc21 | 107% (inactive)
O=C(NC1CCCC1)c1ccc2c(=O)n(Cc3ccccc3)c(SCc3ccccc3)nc2c1 | 83% (inactive)
CCc1cccc(NC(=O)CSc2nncn3c2cc2sccc23)c1 | 73% (inactive)
CCCCN1CC(c2nc3ccccc3n2CCCCOc2cc(C)ccc2C)CC1=O (centres undefined) | -6% (active)
Cc1cccc(-c2noc(-c3ccc(N4CCN(C)CC4)c([N+](=O)[O-])c3)n2)c1 | -3% (active)

Structure (SMILES) | survival
CCC(=O)C1=C(c2ccccc2)N(C(=O)CC)n2c(nnc2C2CCCCC2)S1 | 14% (active)
COc1ccccc1NC(=O)CCn1cnc2ccccc2c1=O | 76% (inactive)
CCOC(=O)N1CCc2c(sc(NCc3cccc(F)c3)c2C(=O)Nc2ccc(OC)cc2OC)C1 | 68% (inactive)
Cc1ccc2oc(=O)n(CCNC(=O)Nc3ccc(Cl)cc3)c2c1 | 79% (inactive)
CCC(C(=O)Nc1nnc2n1CCS2)c1ccccc1 (centres undefined) | 66% (inactive)
Cn1c(=O)n(C)c2cc(N3CCOCC3)c(NS(=O)(=O)c3ccc(Br)cc3)cc21 | 82% (inactive)
O=C1CCCC2=C1C(c1ccc3c(c1)OCO3)c1c([nH]c(=O)[nH]c1=O)N2 (centres undefined) | 111% (inactive)
O=C(NC1CC(=O)N(c2ccc(F)cc2)C1)c1ccc(S(=O)(=O)N2CCCCC2)cc1 (centres undefined) | 83% (inactive)
O=C(Nc1ccc2oc(-c3ccc4ccccc4c3)nc2c1)c1cc(Br)ccc1Cl | 96% (inactive)
Cc1ccc(S(=O)(=O)N2CCC(C(=O)NCc3ccccc3Cl)CC2)cc1 | 64% (inactive)
CCCOc1cccc(C2c3c(-c4ccccc4O)n[nH]c3C(=O)N2Cc2ccco2)c1 (centres undefined) | 11% (active)
Cc1cc(C)cc(OC(=O)c2cc(-c3ccc(Cl)cc3)on2)c1 | 87% (inactive)
COc1cc(O)ccc1-c1nc2cc(C)ccn2c1Nc1ccccc1C | 73% (inactive)
O=C(c1ccc(F)cc1)n1nc(-c2ccccc2)nc1NCc1ccco1 | 9% (active)
COc1ccc(C2CC(=O)N(Cc3cccc(F)c3)c3ccccc3S2)cc1 (centres undefined) | 9% (active)
CCOCCc1nn2c(=O)cc(COC(=O)C(CC)c3ccccc3)nc2s1 (centres undefined) | 14% (active)
O=C(CSc1nnc(-c2ccccc2)c(-c2ccccc2)n1)Nc1ccccc1Cl | 70% (inactive)
CCCCSc1nnc2n(-c3cccc(C)c3)c(=O)c3c4c(sc3n12)CCCC4 | -1% (active)
COc1ccc(S(=O)(=O)Nc2cccc(-c3ccc(N4CCCCCC4)nn3)c2)cc1F | 71% (inactive)
FC(F)(F)c1ccc2c(c1)ncc1c(-c3ccccc3)nn(-c3ccccc3)c12 | 125% (inactive)
